From PubChem BioAssay (NCATS) come the findings set out here.

Values without a mark were called inactive. Records with an inconclusive call do not appear. Active and inactive are the calls of the source. Calls follow the shape of the dose curve; as a rule, active = well fitted curve in the direction sought with a large enough effect; inconclusive = small, poorly fitted or top-dose-only effect, or another doubt; inactive = no such curve, though single readings can be large; an effect the other way counts as inactive or inconclusive. Where a SMILES comes first, the peptide text is derived from it.

Assay [1] concerns the target Glutathione peroxidase 1 (Homo sapiens) (UniProt P07203). Nature of the assay: Primary qHTS Assay for Inhibitors of Recombinant Selenoprotein Glutathione Peroxidase 1 (GPX1) (AID 1845191). Also: nearly all actives have a fitted effect of over 65% in size. Put shortly:
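NADPH consumption tracked by fluorescence at 340/450 nm between t=0 and t=15 min, room temperature. Final mix: 10 nM GPX1, 100 nM glutathione reductase, 1 mM GSH, 0.5 mM NADPH, 0.5 mM cumene hydroperoxide, 0.01% BSA; 30 min compound–enzyme preincubation.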

Assay [2] addresses Phospholipid hydroperoxide glutathione peroxidase GPX4 (Homo sapiens) (UniProt P36969). Nature of the assay: Primary qHTS Assay for Inhibitors of Recombinant Selenoprotein Glutathione Peroxidase 4 (GPX4) (AID 1845192). Also: nearly all actives have a fitted effect of over 65% in size. Put shortly: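 NADPH consumption followed by fluorescence at 340/450 nm, t=0 and after 15 min at room temperature. Reaction started with cumene hydroperoxide (0.5 mM final) after 30 min compound–GPX4 preincubation; final 200 nM GPX4, 100 nM GR, 1 mM GSH, 0.5 mM NADPH.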

The target in assay [3] is Luciferin 4-monooxygenase (Photinus pyralis) (UniProt P08659). Nature of the assay: Primary firefly luciferase (FLuc) qHTS assay for identification of artifact compounds. (AID 1845220). Also: nearly all actives have a fitted effect of over 60% in size. In short, it runs like this:
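Cell-free, 1536-well qHTS. Buffer pH 7.6 with 0.01% Tween-20 and 0.05% BSA; 10 uM D-luciferin, 10 uM ATP; 10 nM P. pyralis luciferase; luminescence after 5 min.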

Assay [4] can be described thus: Primary fluorescence-based thiol-reactive (MSTI) qHTS assay for identification of artifact compounds. (AID 1845221). Also: nearly all actives have a fitted effect of over 65% in size. Also: potency is read from the fitted curve at half-maximal effect.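 As to activity change, negative = thiol reactive: series mostly up to about 54 µM; thiol-reactive compounds lower the probe fluorescence signal.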 Put shortly: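 In PBS pH 7.4 with 2% DMSO, each compound met 4 uM MSTI for one hour at ambient temperature, shielded from light, before fluorescence detection.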

Glutathione peroxidase 1 (Homo sapiens), sequence (P07203 whole entry, looked up): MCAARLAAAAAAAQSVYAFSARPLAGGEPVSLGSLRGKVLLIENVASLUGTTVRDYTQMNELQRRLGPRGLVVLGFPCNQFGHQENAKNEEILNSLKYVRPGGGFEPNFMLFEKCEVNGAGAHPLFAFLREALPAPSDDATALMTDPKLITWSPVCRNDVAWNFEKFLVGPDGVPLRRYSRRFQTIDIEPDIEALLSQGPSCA
Phospholipid hydroperoxide glutathione peroxidase GPX4 (Homo sapiens), sequence (P36969 whole entry, looked up): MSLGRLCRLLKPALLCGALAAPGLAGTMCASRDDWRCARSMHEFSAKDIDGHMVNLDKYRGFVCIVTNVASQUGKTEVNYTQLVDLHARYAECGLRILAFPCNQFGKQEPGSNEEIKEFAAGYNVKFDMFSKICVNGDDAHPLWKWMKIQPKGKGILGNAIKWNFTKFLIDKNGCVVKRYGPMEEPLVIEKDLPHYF

Regarding `COc1ccc(C2OCC3C(c4cc(OC)c5c(c4)OCO5)OCC23)cc1OC` (stereo unspecified), the Potency entry in assay [1], in assay [2], in assay [3] and in assay [4] was “inactive” in each case.

As to `CC(C)C1NC(=O)CNC(=O)C2CCCN2C(=O)C(Cc2c[nH]c3ccccc23)NC(=O)CNC(=O)C(Cc2ccc(O)cc2)NC(=O)CNC1=O` (stereo unspecified) (cyclo(GVGYGWP); configuration not given here), the Potency entry in assay [1], in assay [2], in assay [3] and in assay [4] was “inactive” in each case.

With `CC(=O)O[C@H]1C[C@@H](O)C(C)(C)C2C[C@@H](OC(C)=O)[C@]3(C)C(CC[C@@]4(C)[C@H](c5ccoc5)OC(=O)[C@H]5O[C@]543)[C@]21C` (stereo partly specified), the Potency result in assay [1], in assay [2], in assay [3] and in assay [4] was “inactive” throughout.

Regarding `CC1CCC2(C(=O)O)CCC3(C)C(=CCC4C5(C)C[C@@H](O)[C@@H](O)C(C)(CO)C5CCC43C)C2C1(C)O` (stereo partly specified), the Potency entry in assay [1], in assay [2], in assay [3] and in assay [4] was “inactive” each time.

Regarding `COc1ccc(C2C(C(=O)O)C(C(=O)O)C2c2ccc(OC)cc2O[C@@H]2O[C@H](CO)[C@@H](O)[C@H](O)[C@H]2O)c(O[C@@H]2O[C@H](CO)[C@@H](O)[C@H](O)[C@H]2O)c1` (stereo partly specified), the Potency entry in assay [1], in assay [2] and in assay [3] was “inactive” throughout. In addition, the Potency in assay [4] is 2.81 µM (active).

For the molecule `C=C(C)C1CCC2(C(=O)OC3OC(COC4OC(CO)C(O)C(O)C4O)C(OC4OC(C)C(O)C(O)C4O)C(O)C3O)CCC3(C(=O)O)C(CCC4C5(C)CCC(=O)C(C)(C)C5CCC43C)C12` (stereo unspecified), the Potency result in assay [1] and in assay [2] was “inactive” in each case. The outcome in assay [3] is “inactive [at 11.6 µM]”. The activity change, negative = thiol reactive in assay [4] is 183% [at 11.5 µM].

Consider `CC(C)(O)C1CCC2(C)CCCC(C)(O)C2C1` (stereo unspecified), for which the Potency entry in assay [1], in assay [2], in assay [3] and in assay [4] was “inactive” in each case.

`C[C@]1(OC(=O)/C=C/c2ccccc2)C[C@@H](O)[C@]2(O)C=CO[C@@H](O[C@@H]3O[C@H](CO)[C@@H](O)[C@H](O)[C@H]3O)[C@@H]21`: the Potency entry in assay [1], in assay [2], in assay [3] and in assay [4] was “inactive” in each case.

As for `C=C1CC2C3(C)C(O)CC(=O)C(C)(C)C3C(O)C(OC(C)=O)C2(C)C2C(=O)OC(C)(C(=O)OC)C(=O)C12C` (stereo unspecified), the Potency entry in assay [1], in assay [2], in assay [3] and in assay [4] was “inactive” in each case.

As to `COC(=O)[C@]1(C)CCC[C@@]2(C)[C@@H]3CC[C@@H]4C[C@@]3(CC[C@@H]21)C[C@H]4C(=O)O`, the Potency entry in assay [1], in assay [2], in assay [3] and in assay [4] was “inactive” throughout.

With `Nc1ccc(-n2nc(C(F)(F)F)cc2C(F)(F)F)cc1`, the Potency entry in assay [1], in assay [2], in assay [3] and in assay [4] was “inactive” throughout.

On to `C/C=C/C=C/C=C/C(=O)OC1C=C2C(O)OC(=O)[C@]2(O)[C@@]2(C)CCCC(C)(C)[C@H]12` (stereo partly specified), for which the Potency result in assay [1], in assay [2], in assay [3] and in assay [4] was “inactive” throughout.

In the case of `COc1ccc(S(=O)(=O)Nc2nc(-c3cccc([N+](=O)[O-])c3)cs2)cc1OC`, the Potency entry in assay [1], in assay [2] and in assay [3] was “inactive” each time. Moreover, in assay [4], the Potency was 1.19 µM (active).

As to `C[C@@H]1O[C@@H](O[C@H]2[C@H](O)[C@@H](O[C@@H]3O[C@H](CO)[C@H](O)[C@H](O)[C@H]3O)[C@H](O[C@H]3CC[C@@]4(C)C(CC[C@]5(C)C4CC=C4[C@@H]6CC(C)(C)CC[C@]6(C(=O)O[C@@H]6O[C@H](CO)[C@@H](O)[C@H](O)[C@H]6O)CC[C@]45C)C3(C)C)O[C@@H]2C(=O)O)[C@H](O)[C@H](O)[C@H]1O` (stereo partly specified), the Potency entry in assay [1] and in assay [2] was “inactive” in each case. Also, in assay [3], the outcome is “inactive [at 11.6 µM]”. In addition, the activity change, negative = thiol reactive in assay [4] was 349% [at 11.5 µM].

For the molecule `CCC(C)C(=O)O[C@H]1C[C@](C)(O)[C@]23OC(C)(C)[C@H](C[C@H](OC(=O)c4ccccc4)[C@]2(COC(C)=O)[C@H]1OC(=O)C(C)CC)[C@H]3OC(C)=O` (stereo partly specified), the Potency entry in assay [1], in assay [2], in assay [3] and in assay [4] was “inactive” each time.

For `CC(=O)OCC1=CCC2C(C)(C)CCCC2(C)C12CCC(C)(CC(=O)O)O2` (stereo unspecified), the Potency result in assay [1], in assay [2], in assay [3] and in assay [4] was “inactive” each time.

With `Cc1cccc(NC(=O)CN2CCC(c3ccccn3)CC2)c1`, the Potency entry in assay [1], in assay [2], in assay [3] and in assay [4] was “inactive” in each case.

Turning to `CC(=O)NC(C(=O)OC1CCC(C)(C)C2CC=C3C(=O)OCC3C12C)C(C)C` (stereo unspecified), the Potency result in assay [1], in assay [2], in assay [3] and in assay [4] was “inactive” each time.

Take `O=C(/C=C/c1ccc(O)cc1)OC[C@@]1(O)C=C[C@@H]2C(C(=O)O)=CO[C@@H](O[C@@H]3O[C@H](CO)[C@@H](O)[C@H](O)[C@H]3O)[C@@H]21`: the Potency entry in assay [1], in assay [2] and in assay [3] was “inactive” each time. Further, the Potency in assay [4] was 5.19 µM (active).
